# This is a sample that favours compounds with a hit; in the whole collection about 3.5% have one here.
# MITF primary: blocks human microphthalmia-associated transcription factor | O75030 | AlphaScreen MITF homodimerization, bead proximity signal | inhibition, % at 2.6 µM | 0.91% of 650,000 active | AID 1259374; in the data active means inhibition above about 50%
# TEAD-YAP block: TEAD-YAP interaction inhibition | AID 1259422 | HEK-TIYL cells, TEAD-Gal4/YAP UAS-luciferase luminescence | 1.4% of 640,000 active | inhibition, % at 9.12 µM; in the data active means inhibition above about 32%
# FBW7 activator: human FBW7 E3 ligase activation, primary screen. Q969H0. AlphaScreen FBW7–phospho-cyclin E peptide binding, activator screen. normalized activity (activation), % at 26.1 µM. 0.13% of 650,000 active; in the data active means normalized activity above about 1.9%;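 further: purified mutant Fbw7 with reduced substrate affinity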
# GPR151 ag: human GPR151 activation | activation, % at 11.2 µM | PathHunter beta-arrestin GPR151 cells, luminescence | 1% of 650,000 active; in the data active means activation above about 4.9%
# MITF confirm: human MITF inhibition, confirmation | 16% of 4,700 active | inhibition, % at 2.6 µM | AlphaScreen MITF homodimerization, biotin/His-MITF beads | shares compounds with MITF primary | AID 1259372;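 active means inhibition above a cutoff derived from the DMSO control wells, cut at about 28% in these data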;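 further: inhibitors lower the bead chemiluminescence by keeping MITF from dimerizing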
# AS interf DR: optically interferes with AlphaScreen signal in dose response. shares compounds with MITF primary. AlphaScreen optical interference counterscreen, cell-free. IC50, µM. 6% of 480 active. AID 1259373; call rule not given here
# AlphaScreen intf2: counter-screen: compounds optically interfering with AlphaScreen; 7.6% of 4,700 active; inhibition, % at 2.6 µM; AID 1259376; LysRS AlphaScreen counterscreen, signal interference, triplicate; shares compounds with MITF primary;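 active means inhibition above a cutoff derived from the DMSO control wells, cut at about 30% in these data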
# Numbers stand for hits; i = inactive; nt = no result given.
SMILES,MITF primary,TEAD-YAP block,FBW7 activator,GPR151 ag,MITF confirm,AlphaScreen intf2,others
CN1CCN(CC(=O)Nc2ccccc2N2CCCCCC2)CC1,62,i,i,i,i,i,
CC(=O)N1CCN(c2nc(-c3ccccc3)c3cc(Cl)ccc3n2)CC1,i,i,i,i,nt,nt,
CC1CCCCC1NS(=O)(=O)c1ccc(S(=O)(=O)N2C(C)CCCC2C)cc1 (stereo not given),i,i,i,i,nt,nt,
Fc1ccc(C2CCN(Cc3cccnc3)CC2)cc1,53,i,i,i,i,i,
N#Cc1cc2cc3c(cc2nc1SCC(=O)NCC1CCCO1)OCO3 (stereo not given),i,i,i,i,nt,nt,
O=C(Cc1ccccc1)Nc1ccc(Nc2ccc(-n3cccn3)nn2)cc1,60,i,i,i,i,i,
Clc1c(OCCCN2CCNCC2)ccc2ccccc12,51,i,i,i,i,i,
O=C1OC(c2ccc([N+](=O)[O-])cc2Cl)=N/C1=C\c1ccccc1F,i,i,i,i,nt,nt,
CN(C)CC(C)(O)c1ccc2c(c1)CN(C(=O)c1ccc(C(C)(C)C)cc1)CCO2 (stereo not given),i,i,i,i,nt,nt,
CCCCS(=O)(=O)N1CCN(CC(=O)c2cccs2)CC1,60.6,i,i,i,i,i,
CCc1cc(OCCCN2CCN(CC)CC2)ccc1Cl,67,i,i,i,i,i,
Cc1cc(C)c(OCC(O)CN2CCN(Cc3ccc4c(c3)OCO4)CC2)c(C)c1 (stereo not given),52,i,i,i,i,i,
COC(=O)N/N=C\c1ccc(-c2cccc(Br)c2)o1,i,i,i,i,nt,nt,
C=CCn1c(=N)c(C(N)=S)cc2c(=O)n3cccc(C)c3nc21,i,i,i,i,nt,nt,
CCN1CCN(C/C=C/c2ccccc2OC)CC1,51,i,i,i,i,i,
O=C(Nc1ccc2c(c1)Cc1ccccc1-2)c1cc(Cl)ccc1Cl,i,i,i,i,nt,nt,
O=C1CC(N2CCN(S(=O)(=O)c3ccccc3F)CC2)C(=O)N1c1ccccc1F (stereo not given),79.5,i,i,i,i,i,
O=[N+]([O-])c1cccc(-c2csc(Nc3ccc4c(c3)OCO4)n2)c1,i,i,i,i,nt,nt,
CCOC(=O)C1CCN(Cc2ccc(C(F)(F)F)cc2)CC1,51,i,i,i,i,i,
CC(=O)Nc1cc(C)c(C)s1,i,i,i,i,nt,nt,
Cc1cc(NC(=O)C(C)NCCc2ccccc2)no1 (stereo not given),i,i,i,i,nt,nt,
Cc1cccc(Nc2nc(-c3ccc(O)cc3)cs2)c1,67,i,i,i,i,i,
COc1ccccc1CN1CCN(Cc2ccccc2[N+](=O)[O-])CC1,79,i,i,i,i,i,
NC(=O)C1CCN(Cc2ccc(Cl)c(Cl)c2)CC1,53.2,i,i,i,i,i,
COc1cc(C2C(C#N)=C(N)Oc3n[nH]c(-c4cccc([N+](=O)[O-])c4)c32)cc(OC)c1OC(C)=O (stereo not given),i,i,i,i,nt,nt,
SMILES,MITF primary,TEAD-YAP block,FBW7 activator,GPR151 ag,MITF confirm,AlphaScreen intf2,others
CC(C)n1cnc2c(NCc3ccccc3)nc(Nc3cccc(N(C)C)c3)nc21,i,i,i,i,nt,nt,
Cc1ccc(CNC(=O)c2cc(Sc3ccccc3Cl)nc3ccccc23)cc1,i,i,i,i,nt,nt,
Clc1cc(Br)ccc1OCCCCN1CCNCC1,56,i,i,i,i,i,
CC(=O)c1cccc(NC(=O)Nc2nc(SCCOc3ccccc3)ns2)c1,i,i,i,i,nt,nt,
Cc1ccc(N2C(=O)CC(Sc3nc(C)cc(C)c3C#N)C2=O)cc1 (stereo not given),i,i,i,i,nt,nt,
O=C1CC(c2ccccc2OCc2ccccc2)c2cc3c(cc2N1)OCO3 (stereo not given),i,i,i,i,nt,nt,
O=C(c1cccc2ccccc12)N1CCN(Cc2cccnc2)CC1,60,i,i,i,i,i,
CCN1CCN(C2CCN(Cc3ccc(OC)c(OC)c3OC)CC2)CC1,61,i,i,i,i,i,
CCOc1ccc(C2C(C#N)=C(N)OC3=C2C(=O)CCC3)cc1 (stereo not given),54,i,i,i,i,i,
CCN1CCN(CCOc2ccc(C)cc2C)CC1,78,i,i,i,i,i,
O=[N+]([O-])c1ccccc1S(=O)(=O)N1CCN(Cc2cccnc2)CC1,74,i,i,i,i,i,
c1ccc(Nc2nc(NC3CC3)c3ncn(C4CCCCC4)c3n2)cc1,88,i,i,i,i,i,
CC(C)(C)c1ccc(SCCc2ccccn2)cc1,63.2,i,i,i,i,i,
O=[N+]([O-])c1ccccc1S(=O)(=O)N1CCN(Cc2ccc(Cl)cc2)CC1,73,i,i,i,i,i,
CS(=O)(=O)c1ccc(-c2ccnc(Nc3ccc(-n4cncn4)cc3)n2)cc1,i,i,i,i,nt,nt,

# Bioassay records (PubChem BioAssay)
